Consider 25 compounds from PubChem BioAssay (EPA / NIEHS).

SMILES strings stand for the structures. Results filed as inconclusive are left out. Activity calls are given as the source filed them. Rule for the calls: active = hit-call score of the fitted dose curve at least 0.9, where 1 is the maximum; inconclusive = response in the unintended direction; inactive = score below 0.9.

Sequence of Estrogen receptor (Homo sapiens) (P03372 whole entry, looked up): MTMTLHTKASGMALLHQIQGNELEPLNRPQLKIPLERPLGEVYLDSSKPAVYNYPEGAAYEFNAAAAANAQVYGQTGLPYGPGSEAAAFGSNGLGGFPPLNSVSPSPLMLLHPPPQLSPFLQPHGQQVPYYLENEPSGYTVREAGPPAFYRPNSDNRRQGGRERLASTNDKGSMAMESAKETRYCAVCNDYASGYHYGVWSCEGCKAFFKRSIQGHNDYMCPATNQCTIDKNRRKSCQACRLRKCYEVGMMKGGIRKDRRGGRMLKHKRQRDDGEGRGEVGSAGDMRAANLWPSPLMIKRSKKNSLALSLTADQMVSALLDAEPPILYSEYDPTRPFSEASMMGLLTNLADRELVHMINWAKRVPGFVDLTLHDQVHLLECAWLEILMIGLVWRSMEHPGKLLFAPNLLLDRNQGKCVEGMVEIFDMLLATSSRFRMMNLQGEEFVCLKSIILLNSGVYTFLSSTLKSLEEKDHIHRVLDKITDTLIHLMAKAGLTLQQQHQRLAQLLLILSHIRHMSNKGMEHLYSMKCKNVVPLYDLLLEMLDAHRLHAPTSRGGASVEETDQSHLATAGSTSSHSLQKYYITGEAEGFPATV

The target in the test is Estrogen receptor (Homo sapiens) (UniProt P03372). Nature of the test: NVS_NR_hER: NovaScreen (NVS) Nuclear Receptor Binding Assay for human Estrogen Receptor (ER) (AID 2283348). The method, then:
NVS_NR_hER is a biochemical, single-readout assay that uses extracted gene-proteins from MCF7 in a cell-free assay. Measurements were taken 18 hours after chemical dosing in a 96-well plate.NVS_NR_hER is one of one assay component(s) measured or calculated from the NVS_NR_hER assay. It is designed to make measurements of radioligand binding, a form of binding reporter, as detected with scintillation counting signals by Lysate-based radiodetection technology.Data from the assay component NVS_NR_hER was analyzed into 1 assay endpoint. This assay endpoint, NVS_NR_hER, was analyzed in the positive analysis fitting direction relative to DMSO as the negative control and baseline of activity. Using a type of binding reporter, loss-of-signal activity can be used to understand changes in the binding as they relate to the gene ESR1. Furthermore, this assay endpoint can be referred to as a primary readout, because the performed assay has only produced 1 assay endpoint. To generalize the intended target to other relatable targets, this assay endpoint is annotated to the nuclear receptor intended target family, where the subfamily is steroidal.
Binding assays used specific radioligands (tritiated, iodinated) with non-radioactive competitive displacement ligands in agonist or antagonist protocols (as indicated) and various reference compounds and inhibitors to titrate specific binding to receptors and transporters. Most enzyme assays (CYPs, kinases, phosphatases, proteases, HDACs) used recombinant protein and specific substrates (fluorescence mostly, some colorimetric and radioactive) and inhibitors, followed by a biochemical separation of substrate and product. All assays for the biochemical HTS were initially run in duplicate at a single concentration (10 uM for CYP450 assays and 25 uM for all others). […] Each assay was run with positive and negative controls, and concurrent controls on every plate. The follow-up (secondary) screen tested active chemical-pairs in concentration series, as well as a few additional assays not tested in the primary screen, some selected negative inactives, and several cases re-run in the concentration series for confirmatory purposes.
For `C[Si]1(C)O[Si](C)(C)O[Si](C)(C)O[Si](C)(C)O1`, the compound was called inactive.

Regarding `O=C(O)Cc1ccccc1Nc1c(Cl)cccc1Cl`, the result was inactive.

As for `CC(=O)C(C)=CC1C(C)=CCCC1(C)C` (stereo not given), the call was inactive.

`Cc1oc(-c2ccccc2)nc1CCOc1cccc2c1ccn2CCC(=O)O`: the result was inactive.

As to `C[C@]12C=CC(=O)C=C1CC[C@@H]1[C@@H]2C(=O)C[C@@]2(C)[C@H]1CC[C@]2(O)C(=O)CO`, the compound was classed as inactive.

In the case of `CC=Cc1ccc(O)c(OC)c1`, the call was inactive.

Take `CCCc1cc(=O)[nH]c(=S)[nH]1`: the half-maximal activity concentration (AC50) (commonly the concentration at which the activity in the assay is half-maximal) is 11.2 µM (active).

On to `COc1ccc2c(c1)c(CC(=O)O)c(C)n2C(=O)c1ccc(Cl)cc1`, for which the outcome was inactive.

In the case of `COc1cc(C=O)ccc1O`, the concentration at half-maximal activity (AC50) was 38.6 µM (active).

For the compound `Cc1cccc(Nc2cc(Cl)nc(SCC(=O)O)n2)c1C`, the call was inactive.

Turning to `CC(C)(C)c1cc(O)c(C(C)(C)C)cc1O`, the call was inactive.

As to `COC(=O)c1ccc(O)cc1`, the outcome was inactive.

Turning to `Cc1nc(-c2ccc3c(c2)CCN(CCC2CCC(NC(=O)/C=C/c4ccc(F)cc4)CC2)CC3)no1` (stereo not given), the outcome was inactive.

Regarding `CCCCCCCCCCCCCCCCCC(=O)O`, the AC50 is 17.2 µM (active).

As for `Oc1ccc2c(c1)OC[C@@H](N1CCC(O)(c3ccc(F)cc3)CC1)[C@H]2O`, the result was inactive.

As for `Nc1ccc2c(c1)C(=O)c1ccccc1C2=O`, the outcome was inactive.

On to `COc1ccc(S(=O)(=O)N2C(=O)[C@@](c3ccccc3OC)(N3C[C@H](O)C[C@H]3C(=O)N(C)C)c3cc(Cl)ccc32)c(OC)c1`, for which the outcome was inactive.

Regarding `CCOc1ccc2c(c1)C(C)=CC(C)(C)N2`, the half-maximal activity concentration (AC50) was 39.2 µM (active).

With `CCOC(=O)CCC(=O)OCC`, the call was inactive.

In the case of `C=CCOC(=O)c1ccccc1C(=O)OCC=C`, the concentration at half-maximal activity (AC50) was 41.4 µM (active).

Turning to `CC1=C(/C=C/C(C)=C/C=C/C(C)=C/CO)C(C)(C)CCC1`, the compound was called inactive.

As for `C=CCc1ccc(O)c(OC)c1`, the result was inactive.

Regarding `O=c1c(O)c(-c2ccc(O)c(O)c2)oc2cc(O)cc(O)c12`, the outcome was inactive.

With `CCCCC(CC)COC(=O)CC(C(=O)OCC(CC)CCCC)S(=O)(=O)O` (stereo not given), the result was inactive.

On to `CCCCCCC(=O)OCC`, for which the outcome was inactive.
